Source: PubChem
ssDAF-12 act = S. stercoralis DAF-12 nuclear receptor activators, primary screen, cell-based, luminescence, HEK293, GRIP1 co-expression, lit1-tk-luc | Nuclear hormone receptor DAF-12 (Strongyloides stercoralis) | HEK293 ssDAF-12/GRIP1 lit1-tk-luc reporter; % of 3 µM dafachronic acid response | activation, % at 6.8 µM | hit rate 1% among 370,000 | AID 652126, 2013;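 active = activation above the mean over all tested compounds plus 3 SD, cut at about 0.9% in these data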
hgDAF12 agonist = H. glycines DAF-12 receptor agonists, primary screen, cell-based, luminescence, HEK293, GAL4 fusion, UAS-luciferase; Nuclear hormone receptor DAF-12 (Heterodera glycines), GAL4 fusion; HEK293 GAL4-hgDAF12 UAS-luciferase reporter, agonist luminescence; normalized to butyrate control; activation, % at 6.8 µM; hit rate 1.8% among 370,000; AID 687014, 2013;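 active = activation above a cutoff set at the mean of all screened compounds plus 3 SD, cut at about 10% in these data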
DAX1 inh-1 = DAX1 (NR0B1) inhibitors on StAR promoter, primary screen, cell-based, luminescence, SF-1 (NR5A1), full-length DAX-1. HEK293T StAR-luciferase reporter, SF-1/DAX-1 repression relief. inhibition, % at 6.8 µM. hit rate 1.1% among 370,000;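 active = inhibition above the mean over all tested compounds plus 3 SD, cut at about 3.6% in these data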;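 also: higher inhibition means more luminescence from relief of DAX-1 repression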
hcDAF12 agonist = H. contortus DAF-12 nuclear receptor activators, primary screen, cell-based, luminescence, HEK293, lit1-tk-luc reporter; HEK293 hcDAF-12 lit1-tk-luc reporter; 0% DMSO, 100% Δ7-dafachronic acid; activation, % at 6.8 µM; hit rate 1.4% among 370,000; AID 652067, 2013;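 active = activation above the mean of all tested compounds plus 3 SD, cut at about 5.5% in these data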
DAX1 inh-2 = DAX1 (NR0B1) inhibitors, primary screen, cell-based, HEK293, Gal4-DAX1, luciferase luminescence | Nuclear receptor subfamily 0 group B member 1 (Homo sapiens), P51843 | HEK293 Gal4-DAX1 luciferase reporter | inhibition, % at 6.75 µM | hit rate 0.99% among 340,000 | AID 504766, 2011;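 active = inhibition above the mean over all tested compounds plus 3 SD, cut at about 4.2% in these data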;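 also: inhibition shows as a rise in luminescence from relieved DAX1 repression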
Target sequence (P51843 207-470 limits assumed): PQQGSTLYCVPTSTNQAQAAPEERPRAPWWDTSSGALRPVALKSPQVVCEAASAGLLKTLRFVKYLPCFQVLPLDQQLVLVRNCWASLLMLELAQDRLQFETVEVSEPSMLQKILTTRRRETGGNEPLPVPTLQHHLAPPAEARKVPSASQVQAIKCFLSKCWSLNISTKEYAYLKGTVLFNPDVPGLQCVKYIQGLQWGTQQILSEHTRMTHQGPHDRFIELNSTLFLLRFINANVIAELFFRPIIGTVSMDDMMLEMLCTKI
DAX1 inh confirm = DAX1 (NR0B1) inhibitors relieving SF-1 repression, confirmation, cell-based, luminescence, HEK293T, full-length DAX-1, SF-1 activated StAR promoter | shares compounds with DAX1 inh-1 | HEK293T StAR-promoter luciferase reporter, SF-1/DAX-1 repression | inhibition, % at 6.8 µM | hit rate 87% among 2,400 | AID 652134, 2013;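 active = inhibition above the average of every tested compound plus 3 SD, cut at about 3.8% in these data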
SF1 mutant ctr = StAR reporter signal changes without DAX1, counter-screen for DAX1 inhibitor project, cell-based, luminescence, AF-2 mutant SF-1, transactivation; HEK293 StAR-luciferase, SF-1 AF2 mutant; hit rate 78% among 2,400; shares compounds with DAX1 inh-1; inhibition, % at 6.8 µM;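 active = inhibition above the mean of all tested compounds plus 3 SD, cut at about 3% in these data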
A number is an active result; – = inactive; · = no result given. Most compounds without a hit are left out; they make up all but 4.1% or so of the library.

SMILES | ssDAF-12 act | hgDAF12 agonist | DAX1 inh-1 | hcDAF12 agonist | DAX1 inh-2 | DAX1 inh confirm | SF1 mutant ctr
O=C(Nc1ccc2c(c1)CCC2)C1CCCN(c2ncccn2)C1 (stereo unspecified) | – | 10.7 | – | – | – | · | ·
N/C(=N\N=C\c1ccc(Br)o1)c1nonc1N | – | 13 | – | – | 6.1 | · | ·
CNC(=S)NNC(=O)c1sccc1C | – | – | – | – | – | · | ·
Cc1ccc(C(=O)OCc2cc(=O)n3c(C)csc3n2)s1 | – | – | 4.8 | – | – | – | –
O=C(Nc1nnc(C2CC2)s1)c1cc2ccccc2o1 | – | 13 | 6.1 | – | – | 7.3 | 4.8
O=C1CC(c2ccccc2)CC2=C1C1(CCCC1)N=C(Nc1nc3ccccc3o1)N2 (stereo unspecified) | – | – | 4.5 | – | · | – | –
O=C(Nc1ccc(F)cc1F)c1csc(-c2cccs2)n1 | 2.1 | 13 | 7.0 | – | – | 9.3 | 6.7
O=C(O)c1cc(/C=C/c2ccc(N3CCOCC3)cc2)nc2ccccc12 | – | – | 5.5 | – | – | 7.2 | –
COC(=O)[C@]12C[C@H](CC(=O)NCc3ccc(OC)c(OC)c3)C(=O)N(CCC3=CCCCC3)C1=C[C@H](C1CCCC1)O[C@@H]2C | – | – | – | – | · | · | ·
O=C(Nc1ccc(NC(=O)C2CC2)cc1)c1cccs1 | – | – | 7.1 | – | – | 8.3 | 5.3
COc1cc(Cl)ccc1OCc1cc(C(=O)NCC(C)(C)N2CCOCC2)no1 | – | – | – | – | – | · | ·
CCn1c2ccccc2c2cc(NC(=O)N3CCCCC3)ccc21 | – | – | 4.7 | – | – | 10 | 5.4
O=C(Cc1ccccc1)NCc1ccccn1 | – | – | – | – | – | · | ·
COc1ccccc1CNC(=O)CN1NS(=O)(=O)c2ccccc2C1=O | – | – | – | – | – | · | ·
Cc1cccc(NC(=O)Nc2cnccn2)c1 | – | – | – | – | – | · | ·
Cc1ccc2nc(-c3ccc(Cl)cc3)c(Cc3ccccn3)n2c1 | – | 11 | 6.7 | – | · | 14 | 4.5
COc1ccc(-c2cc(C(=O)NN=Cc3cccn3C)[nH]n2)cc1 | – | – | – | – | · | · | ·
CC(C)(C)c1csc(NC(=O)C2COc3ccccc3O2)n1 (stereo unspecified) | – | – | 5.0 | – | – | – | –
COCCCn1c(=O)/c(=C/c2ccccc2OC(F)F)s/c1=C(\C#N)C(=O)NCCOC | – | – | – | – | – | · | ·
CC(C)Oc1ccc(S(=O)(=O)N2CCCCC2)cc1NC(=O)CN1C(=O)NC(C)(C2CC2)C1=O (stereo unspecified) | – | – | 4.7 | – | – | – | –
O=C(O)/C=C/C(=O)Nc1nccs1 | – | – | – | – | – | · | ·
Cc1ccc(CN(C)C(=O)C2CCC(=O)N(CCc3ccccc3)C2)o1 (stereo unspecified) | – | – | 5.8 | – | – | 4.2 | 3.6
COc1ccccc1OCc1cc(C(=O)N(C)CCC2CCCCO2)no1 (stereo unspecified) | – | 10.7 | 5.0 | – | – | 7.1 | –
COc1cc(C2N=C(c3ccccc3)NO2)cc(Br)c1O (stereo unspecified) | – | – | – | – | – | · | ·
O=C(Nc1nnc(-c2ccco2)s1)c1ccccc1 | – | 10.6 | 6.6 | 6.5 | – | 15.6 | 6.2
SMILES | ssDAF-12 act | hgDAF12 agonist | DAX1 inh-1 | hcDAF12 agonist | DAX1 inh-2 | DAX1 inh confirm | SF1 mutant ctr
CCn1c(=O)n2n(c1=O)[C@]1(C=C(C)C2)CN(Cc2ccc(OC)cc2OC)C(NC(=O)c2ccccc2)=N1 | – | – | · | – | · | · | ·
O=C(/C=C/c1cccs1)NNC(=O)c1ccccc1 | – | – | – | 6.0 | – | · | ·
O=C(OCc1cn(Cc2ccc(F)cc2)nn1)N1CCCC1 | – | – | – | – | · | · | ·
Cc1c[nH]c2cccc(-c3ccccc3)c12 | – | – | – | – | · | · | ·
O=C(CN1CCC(C(=O)c2ccc3c(c2)OCCO3)CC1)Nc1ccccc1C(F)(F)F | – | – | – | – | – | · | ·
N/C(Cc1cccc2ccccc12)=N\OC(=O)c1ccccc1F | – | – | – | – | – | · | ·
COc1cccc(S(=O)(=O)N(C)C[C@@H]2Oc3ncc(Br)cc3C(=O)N([C@H](C)CO)C[C@@H]2C)c1 | 1.2 | – | – | – | · | · | ·
O=C(Nc1c(C(=O)Nc2cccc(F)c2)oc2ccccc12)c1ccc2c(c1)OCO2 | – | – | – | – | – | · | ·
C=C(c1ccc2nc(NC(=O)OC)[nH]c2c1)c1cccs1 | – | – | 7.7 | – | – | 37 | –
O=C(O)CSc1nc2ccccc2[nH]1 | – | – | – | – | – | · | ·
Cc1cc(C)c(NC(=O)C(C)OC(=O)c2cc(Br)c(Br)s2)c(C)c1 (stereo unspecified) | – | – | – | – | – | · | ·
Cc1cc(Br)c(NC(=O)COC(=O)CC2CC3CCC2C3)c(Br)c1 (stereo unspecified) | – | – | – | – | – | · | ·
O=C(O)c1nn(-c2cccc(Cl)c2)c(=O)cc1O | 1.2 | – | – | – | – | · | ·
Cc1ccccc1OCC(=O)OCC(=O)NC1CCCC(C)C1C (stereo unspecified) | – | – | – | – | – | · | ·
CCOC(=O)C1CCN(C(=O)c2cc3cc4ccc(C)cc4nc3o2)CC1 | – | – | 7.5 | – | – | 8.0 | 4.9
COc1ccc(C=C2CCc3ccccc3C2=O)cc1 | – | – | 6.6 | – | · | 7.2 | –
O=C(Nc1cccc(S(=O)(=O)N2CCOCC2)c1)C1CC(=O)N(c2ccc3c(c2)OCCO3)C1 (stereo unspecified) | – | – | – | – | – | · | ·
CCOC(=O)C1CCCN(C(=O)c2cc3cc4ccc(OC)cc4nc3o2)C1 (stereo unspecified) | · | · | · | · | – | · | ·
COc1ccccc1C(=O)NCCC(=O)NC1CCC(C)CC1 (stereo unspecified) | – | – | 8.7 | – | – | 10 | 4.6
CC(=O)c1ccc(NC(=S)N2CCCC2)cc1 | – | – | 5.1 | – | – | – | –
Clc1cccc(-c2nc3ccc(Br)cn3c2Cc2ccccc2)c1 | – | – | 6.7 | – | · | 4.6 | –
O=C1c2ccccc2C(=O)N1CCOc1ccccc1Br | – | – | 4.8 | – | – | 4.3 | –
